Data taken from the supplement of paper PMC13380429.

Tested on: Vero E6 infected with SARS-CoV-2
Assay: inhibition of SARS-CoV-2 cytopathic effect; higher = more antiviral protection, active = above 15
Details: 48 h

| SMILES | inhibition of SARS-CoV-2 cytopathic effect (1 nM) | inhibition of SARS-CoV-2 cytopathic effect (8.33 nM) | inhibition of SARS-CoV-2 cytopathic effect (100 nM) | inhibition of SARS-CoV-2 cytopathic effect (833.33 nM) | inhibition of SARS-CoV-2 cytopathic effect (10000 nM) |
| --- | --- | --- | --- | --- | --- |
| Cc1nn(C)c2nc(NNC(=O)Nc3cc(Cl)nc(Cl)c3)cc(C(C)C)c12 | -4.74% (inactive) | -3.45% (inactive) | -2.8% (inactive) | -1.22% (inactive) | 1.05% (inactive) |
| CN(C[C@@H]1COCCO1)S(=O)(=O)Nc1ccc2ccc3ncc(-c4cnn(C)c4)cc3c(=O)c2c1 | -0.78% (inactive) | 1.08% (inactive) | -0.46% (inactive) | -1.97% (inactive) | -4.16% (inactive) |
| CC(C(=O)O)c1ccc2c(c1)Cc1cccnc1O2 (stereo not given) [pranoprofen] | -0.06% (inactive) | 4.49% (inactive) | 2.65% (inactive) | 1.95% (inactive) | -1.17% (inactive) |
| O=C1C2CC=CCC2C(=O)N1SC(Cl)(Cl)Cl (stereo not given) [captan] | 1.85% (inactive) | 4.35% (inactive) | 4.16% (inactive) | 4.29% (inactive) | 7.49% (inactive) |
| c1ccc(OCc2ccc(CCCN3CCOCC3)cc2)cc1 [fomocaine] | 0.24% (inactive) | 1.88% (inactive) | 1.23% (inactive) | -0.27% (inactive) | 3.83% (inactive) |
| O=C(Nc1ccc(S(=O)(=O)Nc2nccs2)cc1)C(c1ccccc1)c1ccccc1 | -0.78% (inactive) | 3.67% (inactive) | 2.47% (inactive) | 2.29% (inactive) | -2.52% (inactive) |
| Fc1ccc(-c2nc3n(c2-c2ccncc2)CCS3)cc1 | 1.58% (inactive) | -0.78% (inactive) | -1.15% (inactive) | -1.03% (inactive) | -1.09% (inactive) |
| CC(=O)Oc1cc2c(s1)CCN(C(C(=O)C1CC1)c1ccccc1F)C2 (stereo not given) [prasugrel] | 2.32% (inactive) | 1.62% (inactive) | 0.43% (inactive) | 2.1% (inactive) | -0.82% (inactive) |
| CN(C)CCn1nnnc1SCC1=C(C(=O)O)N2C(=O)[C@@H](NC(=O)Cc3csc(N)n3)[C@H]2SC1 [cefotiam] | 1.69% (inactive) | -0.06% (inactive) | -0.67% (inactive) | 1.14% (inactive) | 0.56% (inactive) |
| CC(C(=O)O)c1ccc2c(c1)[nH]c1ccc(Cl)cc12 (stereo not given) [carprofen] | 4.44% (inactive) | 2.85% (inactive) | -6.45% (inactive) | 4.46% (inactive) | 3.76% (inactive) |
| O=C1NC(=S)NC(=O)C1C(=O)Nc1ccccc1 [merbarone] | -0.86% (inactive) | -1.86% (inactive) | -0.15% (inactive) | -0.03% (inactive) | 1.95% (inactive) |
| Cc1ccc(F)c(NC(=O)Nc2ccc(-c3cccc4[nH]nc(N)c34)cc2)c1 [linifanib] | -2.72% (inactive) | -3.15% (inactive) | -4.95% (inactive) | -2.75% (inactive) | -2.71% (inactive) |
| N[C@H](C(=O)O)c1ccc(O)cc1 [oxfenicine] | 2.15% (inactive) | 3.82% (inactive) | 2.38% (inactive) | 0.58% (inactive) | 2.3% (inactive) |
| COc1cc(C(=O)N(CC[C@H]2CCCN2C)C/C(C)=C/c2ccccc2F)cc(OC)c1OC (racemic) | -0.69% (inactive) | -1.9% (inactive) | 1.94% (inactive) | -0.01% (inactive) | -1.76% (inactive) |
| CCCn1c(=O)c2[nH]c(-c3cnn(Cc4cccc(C(F)(F)F)c4)c3)nc2n(CC)c1=O | 1.43% (inactive) | 1.19% (inactive) | 2.16% (inactive) | -0.96% (inactive) | 0.11% (inactive) |
| C[N+]12CCCCC1CCC(=C(c1cccs1)c1cccs1)C2 (stereo not given) [tiquizium] | -3.91% (inactive) | -0.22% (inactive) | 2.71% (inactive) | -2.14% (inactive) | -3.03% (inactive) |
| NC(=O)N/N=C/c1ccc(Oc2ccc(F)cc2)cc1 | -1.46% (inactive) | -1.91% (inactive) | -0.81% (inactive) | 1.11% (inactive) | 3.26% (inactive) |
| O=C(Nc1ccc(Cl)cc1)Nc1cccc(-c2cccc(N3CCCC3)n2)c1 | 1% (inactive) | 1.53% (inactive) | -2.03% (inactive) | -4.04% (inactive) | -6.24% (inactive) |
| O=c1cc(-c2ccccc2)oc2cc(O)c(O)c(O)c12 [baicalein] | 1.61% (inactive) | 3.69% (inactive) | -0.24% (inactive) | -2.55% (inactive) | -5.11% (inactive) |
| O=C(O)C1(C(=O)O)CCC1.[NH2-].[NH2-].[Pt+2] [carboplatin] | 2.35% (inactive) | 3.65% (inactive) | 4.49% (inactive) | 9.87% (inactive) | 4.39% (inactive) |
| O=C(N[C@H](Cc1ccccc1)C(=O)O)c1sc2cc(F)ccc2c1Cl | 2.8% (inactive) | 1.61% (inactive) | 0.39% (inactive) | 1.13% (inactive) | 3.31% (inactive) |

| SMILES | inhibition of SARS-CoV-2 cytopathic effect (1 nM) | inhibition of SARS-CoV-2 cytopathic effect (8.33 nM) | inhibition of SARS-CoV-2 cytopathic effect (100 nM) | inhibition of SARS-CoV-2 cytopathic effect (833.33 nM) | inhibition of SARS-CoV-2 cytopathic effect (10000 nM) |
| --- | --- | --- | --- | --- | --- |
| CC(CCc1ccccc1)NCC(O)c1ccc(O)c(C(N)=O)c1 (stereo not given) [labetalol] | -0.33% (inactive) | 0.13% (inactive) | 0.47% (inactive) | 0.67% (inactive) | -2.41% (inactive) |
| CCC(=O)O[C@H]1CC[C@H]2[C@@H]3CCC4=CC(=O)CC[C@]4(C)[C@H]3CC[C@]12C | -13.2% (inactive) | -10.2% (inactive) | -12.5% (inactive) | -13.3% (inactive) | -14% (inactive) |
| CCC/N=C1\S/C(=C\c2ccc(OC[C@H](O)CO)c(Cl)c2)C(=O)N1c1ccccc1C [ponesimod] | -1.82% (inactive) | -0.6% (inactive) | -2.77% (inactive) | -2.51% (inactive) | -0.58% (inactive) |
| CC(C)C[C@H](NC(=O)CNC(=O)c1cc(Cl)ccc1Cl)B1OC(=O)C(CC(=O)O)(CC(=O)O)O1 [ixazomib-citrate] | 2.06% (inactive) | 1.34% (inactive) | 22.3% (active) | 29% (active) | 20.8% (active) |
| Cc1cc(S(=O)(=O)O)c2c(C)ccc(C(C)C)cc1-2 [sodium-gualenate] | -10.1% (inactive) | -5.96% (inactive) | -9.82% (inactive) | -7.07% (inactive) | -0.7% (inactive) |
| Nc1ccc(S(N)(=O)=O)cc1 [sulfanilamide] | -4.21% (inactive) | -0.69% (inactive) | 4.19% (inactive) | 2.93% (inactive) | 1.32% (inactive) |
| C=CC1=C(C(=O)O)N2C(=O)[C@@H](NC(=O)/C(=N\O)c3csc(N)n3)[C@H]2SC1 [cefdinir] | 1.85% (inactive) | 2.62% (inactive) | 2.17% (inactive) | -0.24% (inactive) | 0.66% (inactive) |
| C[C@H](CCC(=O)O)[C@H]1CC[C@H]2[C@@H]3C[C@H](O)[C@@H]4C[C@H](O)CC[C@]4(C)[C@H]3CC[C@]12C [Hyodeoxycholic acid (HDCA)] | -1.55% (inactive) | 0.2% (inactive) | 1% (inactive) | 2.52% (inactive) | -1.93% (inactive) |
| c1ccc(N2CCN(CCCOc3ccc4c(c3)OCO4)CC2)cc1 | -0.84% (inactive) | -2.11% (inactive) | -4.95% (inactive) | -3.5% (inactive) | -4.64% (inactive) |
| CCOc1c(N2CCOCC2)cnn(C)c1=O [emorfazone] | -7.19% (inactive) | -6.29% (inactive) | -2.95% (inactive) | -0.94% (inactive) | 0.67% (inactive) |
| CCS(=O)(=O)N(C)[C@@H]1c2cc(C#N)ccc2OC(C)(C)[C@H]1O.CCS(=O)(=O)N(C)[C@H]1c2cc(C#N)ccc2OC(C)(C)[C@@H]1O (racemic) [chromanol-(+/-)] | -3.93% (inactive) | 0.47% (inactive) | -1.69% (inactive) | -0.89% (inactive) | -1.62% (inactive) |
| CCN(CC)CCNc1ccc(CO)c2sc3ccccc3c(=O)c12 [hycanthone] | -3.88% (inactive) | -2.41% (inactive) | -0.96% (inactive) | -2.51% (inactive) | 0.99% (inactive) |
| CC(C)(Oc1ccc(Cl)cc1)C(=O)O [clofibric-acid] | 0.55% (inactive) | 2.02% (inactive) | 0.3% (inactive) | 2.45% (inactive) | 2.22% (inactive) |
| NCCc1c[nH]cn1 [histamine] | -0.66% (inactive) | 1.36% (inactive) | 0.17% (inactive) | 1.23% (inactive) | 1% (inactive) |
| CN1C(=O)CN=C(c2ccccc2)c2cc(Cl)ccc21 [diazepam] | -0.19% (inactive) | 0.35% (inactive) | 1.99% (inactive) | 0.56% (inactive) | 0.22% (inactive) |
| Cc1oc2nc3c(c(NC(=O)CN4CCCC4=O)c2c1C)CCCC3 | 0.92% (inactive) | -2.29% (inactive) | -0.3% (inactive) | -0.97% (inactive) | 0.5% (inactive) |
| c1ccc2c(c1)sc1ccccc12 [dibenzothiophene] | -0.91% (inactive) | 1.31% (inactive) | 0.34% (inactive) | 0.07% (inactive) | 0.68% (inactive) |
| COc1ccc2c(c1OC)C(=O)O[C@@H]2[C@H]1c2cc3c(cc2CCN1C)OCO3 [hydrastine-(1R,9S)] | 2.12% (inactive) | 0.73% (inactive) | 1.14% (inactive) | 1.33% (inactive) | -0.76% (inactive) |
| C=CC(=O)Nc1cccc(Oc2nc(Nc3ccc(N4CCN(C)CC4)cc3OC)ncc2Cl)c1 | -1.07% (inactive) | 3.52% (inactive) | -0.84% (inactive) | -9.12% (inactive) | -11.8% (inactive) |
| COc1cc2c(cc1OC)-c1cc3nc4ccccc4nc3n1C(C)(C)C2 | 2.63% (inactive) | 1.86% (inactive) | 1.86% (inactive) | -2.74% (inactive) | -7.6% (inactive) |
